IL-2 act = activators of IL-2. IL-2 activation reporter assay, cell-based qHTS; stimulated with anti-CD3/CD4/CD28 beads; in transgenic mouse T cells. activation, % (series mostly up to about 46 µM). AID 652025. hit rate 0.065% among 360,000; in the data active means activation above about 50%; inconclusive means mostly about 30% to 49%; further: 0% is about no effect
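Unstimulated transgenic mouse T cells; 60-min compound exposure; bead-based TCR/CD4/CD28 stimulation; 18 h culture, 37 degrees C; dual fluorescence (EGFP, DsRed) plate cytometry.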
PKM2 activator = PKM2 (human) enzyme activation | P14618 | purified PKM2, Kinase-Glo ATP luminescence, activation; response scale: 0% is enzyme alone, no compound | Potency, µM (series often up to 57.5 µM), without a hit: at the top dose activation, hits mostly activators | hit rate 0.34% among 260,000 | AID 1631; further: potency means the concentration at half of the fitted maximal effect; on the % scale 0 is the no-effect control and ±100 the full control effect; nearly all actives have a fitted effect of over 55% in size
Target sequence (P14618 whole entry, looked up): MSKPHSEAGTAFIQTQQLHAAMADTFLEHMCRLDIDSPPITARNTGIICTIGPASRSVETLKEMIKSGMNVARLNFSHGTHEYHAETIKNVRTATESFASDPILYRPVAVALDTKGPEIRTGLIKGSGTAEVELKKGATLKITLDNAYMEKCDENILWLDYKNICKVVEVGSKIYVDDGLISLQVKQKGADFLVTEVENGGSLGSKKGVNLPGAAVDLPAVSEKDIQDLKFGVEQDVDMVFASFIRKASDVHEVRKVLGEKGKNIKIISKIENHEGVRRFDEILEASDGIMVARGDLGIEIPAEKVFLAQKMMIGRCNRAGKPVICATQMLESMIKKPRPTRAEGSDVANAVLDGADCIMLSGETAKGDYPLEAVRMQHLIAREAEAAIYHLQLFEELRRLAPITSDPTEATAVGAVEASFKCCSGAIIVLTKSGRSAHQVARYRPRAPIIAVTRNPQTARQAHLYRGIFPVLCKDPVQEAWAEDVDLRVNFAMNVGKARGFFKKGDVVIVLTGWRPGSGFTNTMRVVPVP
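Purified hPK-M2 (>95% pure) converted ADP (0.1 mM final) to ATP with 0.5 mM PEP in 50 mM imidazole pH7.2, KCl, MgCl2, Tween 20, BSA; 1 h at room temperature. ATP detected by Kinase-Glo luminescence.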
a7 integrin act = activators of alpha7 integrin expression for muscular dystrophy; AID 624291; hit rate 0.064% among 350,000; alpha7betagal myoblasts, beta-gal FDG fluorescence, 48 h; Potency, µM (doses to about 38.3 µM), for the others: top-dose activation, usual class: activators;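 further: potency means the concentration at half of the fitted maximal effect; 100% = response of the positive control SU9516; nearly all actives have a fitted effect of over 60% in size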
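alpha7betagal+/- myoblasts (passage 13, 250/well) treated 48 h at 37C with compounds at 1:260 dilution of DMSO stock. Lysed, then beta-galactosidase activity read as FDG fluorescence (ex 480/em 540) after 30 min, with pre-read for autofluorescence.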
BRCA1 expr act = increases BRCA1 expression. MCF7-BRCA1-FFLuc reporter, luminescence, 48 h; response scale: scaled: vehicle 0%, 10 µM genistein 100%. Potency, µM (doses to about 46.1 µM), inactives show top-dose activation, actives largely listed as activators. hit rate 1.1% among 380,000. AID 624202; further: potency means the concentration at half of the fitted maximal effect; nearly all actives have a fitted effect of over 80% in size
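Cells: MCF7-BRCA1-FFLuc, 2000/well. Exposure: 48 h, 37 °C, 5% CO2. Read: luminescence, 15 min post-substrate. Controls: genistein 10 microM (maximal activation), DMSO (neutral).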
Anesthetic bind = binds horse apoferritin like a general anesthetic. P02791. apoferritin/1-aminoanthracene competitive binding, fluorescence. Potency, µM (highest dose often 77.5 µM), without a hit: at the top dose activity change, negative = displacement, most hits filed as inhibitors. hit rate 0.074% among 350,000; further: potency means the concentration at half of the fitted maximal effect; on the % scale 0 is the no-effect control and ±100 the full control effect; nearly all actives have a fitted effect of over 20% in size
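Horse-spleen apoferritin (10 uM) in 50% saturated 1-aminoanthracene in PBS was incubated 10 min at room temperature with compound. Fluorescence (ex 380, em 535 nm) was normalized to free and bound 1-AMA, with concentration-response fitted by a four-parameter Hill equation.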
Starred values were filed as active, the others as inactive; ? = inconclusive; . = no result shown; [ ] = another dose, or the depositor's remark. Compounds with a hit are over-represented: about 1.3% of the library has one in this group of screens. Unless noted, the call rests on the fitted dose curve; in most records, active means well fitted curve in the direction sought with a large enough effect; inconclusive means small, poorly fitted or top-dose-only effect, or another doubt; inactive means no such curve, though single readings can be large; an effect the other way counts as inactive or inconclusive.

SMILES	IL-2 act	PKM2 activator	a7 integrin act	BRCA1 expr act	Anesthetic bind
O=S(=O)(Nc1c(Br)cc(Br)c2cccnc12)C1CC1	.	.	.	0%	.
COc1ccc(-c2csc(NCc3ccco3)n2)cc1C	0	-11%	9%	6.3µM*	-18%
Cc1ccc(/C=N/NC(=O)c2ccc3c(c2)OCCO3)s1	-2	-9%	3%	2.5µM*	-8%
CCCCC(Sc1nc2cc3c(cc2c(=O)n1CCCC(=O)NCc1ccc2c(c1)OCO2)OCO3)C(=O)OCC (stereo not given)	.	.	.	.	-14%
O=C(O)CN1C(=O)/C(=C/c2ccc(N3CCCCC3)o2)SC1=S	0	14%	-25%	-18%	0%
CC(=O)Nc1ccc(S(=O)(=O)N2CCN=C2SCc2cccnc2)cc1	7	16µM*	-3%	3%	-6%
CCOc1ccc2oc(C(=O)OCC(=O)NC(=O)NC3CCCC3)c(C)c2c1	0	-2%	11%	58%	?
O=C(OCc1cccc(F)c1)c1ccc2c(c1)-c1ccccc1C2=O	-2	2%	0%	11µM*	-12%
Cc1nc2ccc(NC(=O)c3ccccc3)cc2s1	-1	0%	-25%	3.5µM*	-9%
Cc1ccsc1C(=O)NCCc1c[nH]c2ccccc12	-1	-3%	-19%	13µM*	-12%
Cc1ccc(C2=Nc3cccnc3C(c3ccccc3)=NN2)cc1	0	-9%	0%	6.3µM*	-11%
CCN(CC)c1ccc(/C=C/c2sc3ccccc3[n+]2CCCCI)cc1	.	.	.	-52%	.
Cc1ccc(NS(=O)(=O)c2ccc3c(c2)n(C)c(=O)n3C)cc1C	-1	1.6µM*	21%	-36%	-13%
Nc1ccc(C23CC4CC(CC(C4)C2)C3)cc1	2	5%	4%	-3%	8.9µM*
O=S(=O)(Nc1ccc2ccccc2n1)c1ccc2c(c1)CCO2	0	11µM*	25%	-3%	-6%
O=C(c1cc(-c2ccccc2O)on1)N1CCc2ccccc2C1	-1	1%	10%	10µM*	?
CN(C)c1ccc(CNC(=O)c2cccc(NC(=O)N3CCSc4ncccc43)c2)cc1	.	.	.	.	-14%
O=C(c1ccc(Cn2cc(Br)cn2)cc1)N1CCN(c2ccccc2)CC1	-1	4.5µM*	27%	-81%	-3%
COc1cccc(-n2cc(C(=O)NCc3ccc(C)cc3)c3ccccc3c2=O)c1	.	.	.	.	-2%
CN(c1ccc(C(=O)NCc2ccc3c(c2)OCO3)cc1)S(=O)(=O)c1ccccc1	8	16µM*	37%	-3%	-7%
CCOc1ccc(NC(=O)c2ccc(NC(=O)COC(=O)Cc3ccc(OC)cc3)cc2)cc1	2	-2%	-13%	4.5µM*	-1%
O=C(CSc1nc(N2CCCCC2)nc(N2CCCCC2)n1)c1ccccc1	-1	-4%	-17%	-35%	-10%
Cc1csc(NC(=O)c2ccccc2)n1	-2	-14%	-9%	3.2µM*	-4%
CCOC(=O)c1ccoc1CSCC(=O)N1CCN(S(=O)(=O)c2ccc(C)cc2)CC1	3	25µM*	12%	-20%	-23%
Cn1nnnc1SCc1ccc(C(=O)Nc2ccc(Br)cc2)cc1	0	-2%	15%	10µM*	-2%
SMILES	IL-2 act	PKM2 activator	a7 integrin act	BRCA1 expr act	Anesthetic bind
CCN(CC)CCNC(=O)c1nn(C)c2c1CS(=O)(=O)c1ccccc1-2	.	.	.	.	-14%
N#Cc1c(N)nc2c(c1N)CC(CO)O2 (stereo not given)	-3	0%	16%	0%	-8%
CCNc1ccc(/C=C/c2ccnc3ccccc23)cc1	.	.	.	44%	.
Cn1c(Cn2cnc(Cl)c2Cl)nc2ccccc21	-1	25µM*	-16%	-10%	-8%
CCCS(=O)(=O)NCc1cn2cccc(C)c2n1	1	-3%	28%	20%	4%
C=C1C=C(C)n2ncc(C(=O)NCCCCCC)c2N1	.	.	.	12%	.
